# Compounds with a hit are over-represented: about 1.8% of the library has one in this group of screens.
# LGR2 inh: inhibitors of bursicon-induced Drosophila LGR2 receptor cAMP signaling; AID 720647; inhibition, % at 9.99 µM; HEK293 LGR2, CRE-luciferase, bursicon-stimulated, 4 h; actives 0.35% (n = 380,000);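 active = drop in luminescence signal, shown as inhibition above about 50% in the replicate tests, limit read from the data, passing the limit was not always enough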;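 note: agonist challenge used bursicon conditioned medium at about half maximal strength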
# EWS-Fli block: inhibitors of EWS/Fli oncoprotein transcriptional activity; A673 NR0B1-luciferase reporter, viability-normalised; inhibition, % at 12.6 µM; actives 0.67% (n = 350,000); AID 651661;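 active = mean inhibition of at least 50% after viability correction, with every replicate also passing that limit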;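 note: firefly luciferase signal divided by Alamar Blue viability fluorescence both relative to DMSO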
# F508del corr: correctors of CFTR F508del function in bronchial epithelial cells; CFBE cells, YFP halide quenching; stimulated with forskolin plus potentiator P3; % fluorescence drop versus neutral controls; activity (quench increase), % at 7.58 µM; actives 0.36% (n = 350,000);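 active = mean added fluorescence quench of at least 8% versus neutral control, with both replicates also reaching 8%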;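 note: cells transiently co-express mutant CFTR-F508del with the halide-sensitive YFP; corrector assay measuring rescue of mutant channel to the surface after 24 h compound exposure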
# GSIS activator: primary screen for activators of insulin secretion dependent on glucose, INS-1E cells, GLuc reporter luminescence; INS-1E GLuc reporter insulin secretion, 2-3 h; activation, % at 16.6 µM; actives 0.61% (n = 370,000);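 active = lowest replicate activation of at least 40%, so every replicate reaches that level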;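 note: 0% = median of neutral control wells and 100% = median of IBMX positive control wells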
# RAD52 inh: blocks human RAD52 DNA annealing; AID 651710; P43351; inhibition, % at 18.7 µM; recombinant RAD52 DNA annealing, FRET fluorescence; actives 0.46% (n = 360,000);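 active = every replicate showing at least 50% inhibition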
# Target sequence (P43351 whole entry, looked up): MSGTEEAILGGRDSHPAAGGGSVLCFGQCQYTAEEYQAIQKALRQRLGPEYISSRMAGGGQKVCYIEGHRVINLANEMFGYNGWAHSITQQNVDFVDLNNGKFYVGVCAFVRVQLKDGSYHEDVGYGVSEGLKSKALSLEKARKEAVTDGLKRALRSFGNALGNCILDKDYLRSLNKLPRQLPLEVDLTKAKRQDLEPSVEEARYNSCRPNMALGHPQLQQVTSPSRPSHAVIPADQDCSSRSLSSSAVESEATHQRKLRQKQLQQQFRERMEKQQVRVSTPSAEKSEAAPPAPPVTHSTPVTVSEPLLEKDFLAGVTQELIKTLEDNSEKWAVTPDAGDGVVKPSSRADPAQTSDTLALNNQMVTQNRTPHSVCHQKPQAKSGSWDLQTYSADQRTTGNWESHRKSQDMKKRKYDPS
# RAD54 inh: blocks human RAD54 Holliday junction branch migration. Q92698. FAM/BHQ fluorescence. inhibition, % at 10.4 µM. actives 0.14% (n = 360,000);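 active = mean normalized replicate activity at least 40 and at least half of replicates scoring 40 or more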;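 note: 0% = median of neutral control wells and 100% = median of positive control wells; inhibitors cause a drop in the FAM fluorescence signal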
# Active calls of the source: *; ? = inconclusive; · = no result shown.
SMILES,LGR2 inh,EWS-Fli block,F508del corr,GSIS activator,RAD52 inh,RAD54 inh
C[C@@H]1CN([C@@H](C)CO)C(=O)Cc2cc(NC(=O)Nc3ccc(C(F)(F)F)cc3)ccc2O[C@H]1CN(C)Cc1ccc(Cl)c(Cl)c1,13,67*,6,-2,-7,3
Cn1nnnc1Sc1ncnc2scc(-c3ccccc3)c12,29,·,·,45*,-14,0
O=C(Nc1cccc(Cl)c1)Nc1nnc(-c2ccncc2)s1,54*,2,0,-7,-26,·
CN(C)c1nnnn1-c1ccc(Oc2ccccc2)cc1,-23,-3,3,8,-14,·
COC(=O)c1cc(=O)n(Cc2cccs2)c(=Nc2ccc(F)cc2)s1,56*,12,3,·,-5,2
Cc1cc(C)c(O)c(C(=O)CC2CC(=O)NC(=O)C2)c1,65*,4,6,-28,-3,·
COc1ccc(NC(=O)N2CCCCN3[C@H](CO)[C@H](c4ccc(C#Cc5ccccc5)cc4)[C@@H]3C2)cc1,·,-4,1,·,31,7
Cc1ccc(S(=O)(=O)N2CCOCC2)cc1NC(=O)COC(=O)c1cccc(Cl)c1Cl,-3,-1,-1,-29,-4,10
Cc1cc(NCCCn2ccnc2)n2nc(-c3ccc(Cl)cc3)cc2n1,·,-9,4,14,-45,·
CSCC[C@H](NC(=O)NCCC1=CCCCC1)C(=O)O,·,·,·,·,·,-2
COc1ccc(NC(=O)C(CC(=O)O)Cc2ccc(Cl)cc2)cc1 (centres undefined),15,8,8.9*,10,-10,1
Cc1cccc(NC(=O)CN2C(=O)NC3(CCCCCCC3)C2=O)c1C,-16,8,2,7,-5,3
Cn1cnnc1SCC(=O)NCc1cccc(C(F)(F)F)c1,-10,-10,-1,-12,-12,10
C[C@@H]1CCCCO[C@H](CN(C)CC2CCCCC2)[C@H](C)CN([C@@H](C)CO)C(=O)c2cc(NC(=O)Cc3ccccc3)ccc2O1,-23,73*,-2,1,8,2
CCCNC(=O)N(C)C[C@H]1Oc2ncc(-c3ccccc3)cc2C(=O)N([C@H](C)CO)C[C@H]1C,9,-2,4,14,12,5
CC1CCN(S(=O)(=O)N2CCCC(C(=O)NCc3ccccc3Cl)C2)CC1 (centres undefined),10,1,9.6*,4,-4,5
CC(C)c1ccc2c(c1)CCC1C(C)(CN)CCCC21C (centres undefined),1,59*,0,13,-19,7
CC(C)C(=O)N1CCN(c2ccc(NC(=O)c3ccc([N+](=O)[O-])o3)cc2)CC1,4,35,1,-16,-8,·
Cc1ccc(S(=O)(=O)N(C)C)cc1NC(=O)COc1ccccc1C(=O)Nc1ccccc1,-9,11,0,3,-3,2
CN(C)c1ccc(C2NC(=O)c3ccccc3N2)cc1 (centres undefined),54*,-28,0,-3,-9,0
COc1ccc2[nH]c(-c3cccc(F)c3)cc(=O)c2c1,-31,30,3,11,-15,-5
Nc1nc2c(ncn2[C@@H]2O[C@H](CNCc3ccc(F)c(N4CCOCC4)c3)[C@@H](O)[C@H]2O)c(=O)[nH]1,15,-8,-2,·,-9,-13
O=C1CSCC(=O)N1Cc1ccc(Cl)c(Cl)c1,0,-5,·,-9,-6,-3
CC(=O)NCCNC(=O)C1Cc2c(-c3cccc(NC(C)=O)c3)ccnc2O1 (centres undefined),12,-11,1,-18,-4,-12
CC(=O)Nc1nc(C=C(Cl)Cl)cs1,·,·,·,·,·,-4
SMILES,LGR2 inh,EWS-Fli block,F508del corr,GSIS activator,RAD52 inh,RAD54 inh
CCCOc1ccc(C(=O)OCCN(CC)CC)cc1N,11,-9,-4,·,95*,4
COc1ccc(-c2ccccc2[C@@H]2[C@@H](CO)N(C(=O)C3CCC3)[C@H]2C#N)cc1,0,1,1,-3,0,·
CCC1=Nc2cc(C(=O)NCC3CCCO3)ccc2Sc2ccc(Cl)cc21 (centres undefined),3,57*,15*,2,-3,-7
COc1cccc(-c2cnc3c(c2)C(=O)N([C@H](C)CO)C[C@H](C)[C@H](CN(C)Cc2ccc4c(c2)OCO4)O3)c1,6,-3,-5,3,-2,-6
O=C(C[C@H]1CC[C@@H]2[C@H](COC[C@@H](O)CN2S(=O)(=O)c2ccccc2)O1)Nc1ccc(-c2ccccc2)cc1,15,19,8.3*,-4,3,-11
C[C@@H]1CCCCO[C@H](CN(C)Cc2ccc(Cl)c(Cl)c2)[C@@H](C)CN([C@@H](C)CO)C(=O)c2cc(NS(=O)(=O)c3ccc(Cl)cc3)ccc2O1,20,1,12*,-1,24,·
CC(C)Cc1nn2c(=O)cc(COc3ccc(NC(=O)c4ccco4)cc3)nc2s1,1,-7,-3,47*,-16,8
COc1ccc2cc1Oc1ccc(cc1)CC1c3c(cc(OC)c4c3Oc3cc5c(cc3O4)CCNC5C2)CCN1C (centres undefined),·,·,·,·,·,91*
C[C@@H]1CN([C@@H](C)CO)C(=O)c2cc(N(C)C)ccc2O[C@@H](C)CCCCO[C@@H]1CN(C)Cc1ccc(C(F)(F)F)cc1,-2,-4,0,1,-17,-3
O=C(NCc1ccccc1)C(c1ccncc1)n1c(=O)c(-c2cc3ccccc3[nH]2)nc2ccccc21 (centres undefined),-51,-34,-1,-18,-10,·
CCOC(=O)c1cccc(NC(=O)c2ccc(N(C)C)cc2)c1,-15,76*,·,1,1,·
O=C(c1ccccc1)C(CN1CCCCC1)c1ccccc1 (centres undefined),?,69*,-11,6,-3,-4
CC(C)C[C@H](NC(=O)c1nc[nH]c1C(=O)NC1CCN(C(=O)OC(C)(C)C)CC1)C(=O)OC(C)(C)C,·,13,0,346*,-9,2
OC1(C#Cc2c(-c3ccsc3)sc3ccccc23)CCCCC1,-29,-6,0,88*,-3,·
CC(=O)Oc1ccc(C(=O)Cc2ccc3ccccc3n2)c(O)c1C,-22,55*,0,7,-149,·
C[C@@H]1CN([C@H](C)CO)S(=O)(=O)c2ccc(C#CC3CC3)cc2O[C@H]1CN(C)Cc1ccccn1,-13,?,17*,-2,16,-4

# Screening data deposited in PubChem by Broad Institute.
